# Compounds with a hit are over-represented: about 5.2% of the library has one in this group of screens.
# Tau ThT inhib – inhibitors of human tau fibril formation, thioflavin T binding; P10636; recombinant tau K18 P301L, heparin-induced fibrillization, ThT fluorescence; Potency, µM (top dose mostly 57.4 µM), for inactives: top-dose activity, negative = inhibition, actives largely listed as inhibitors; actives 2.1% (n = 270,000); AID 1460; note: potency is the fitted concentration of half-maximal effect; nearly all actives have a fitted effect of over 55% in size
# Target sequence (P10636 561-689 P618L limits assumed): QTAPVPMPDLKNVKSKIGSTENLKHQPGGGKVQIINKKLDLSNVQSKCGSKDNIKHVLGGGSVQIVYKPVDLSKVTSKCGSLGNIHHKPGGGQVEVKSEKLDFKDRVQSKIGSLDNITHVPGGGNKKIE
#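 Using a mix of unlabeled (15 uM) and Alexa 594-labeled (0.24 uM) tau K18 P301L, heparin-triggered fibrillization over 6 hr at 37 C was scored by ThT fluorescence.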
# Sfp inh – blocks B. subtilis Sfp PPTase activity. Biochemical Sfp PPTase activity, qHTS. actives 3.5% (n = 310,000). AID 1490. Q9F4F7. Potency, µM, for inactives: largest response in the series, negative = inhibition, most hits filed as inhibitors;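 note: the enzyme is Sfp with the accession as filed and its product quenches rhodamine fluorescence; potency is the fitted concentration of half-maximal effect; 0% = enzyme reaction without inhibitor and -100% = no enzyme wells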
#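 After 15 min at room temperature with compound, 15 nM Sfp received 5 uM rhodamine-CoA plus 12.5 uM BHQ-2-ybbR (50 mM Hepes pH 7.6, 10 mM MgCl2). Rate came from the fluorescence difference over 30 min, ex 525/em 598 nm.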
# Tau FP inhib – inhibitors of human tau fibril formation | Potency, µM (series often up to 57.7 µM), for the others: at the highest dose activity, negative = inhibition, most hits filed as inhibitors | P10636 | actives 0.39% (n = 280,000) | K18 P301L tau heparin fibrillization, Alexa594 FP, 6 h; note: potency is the fitted concentration of half-maximal effect; nearly all actives have a fitted effect of over 55% in size
#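 Quantitative HTS format: compounds meet 15 uM recombinant K18 P301L tau and Alexa 594-tau tracer in 100 mM sodium acetate pH 7; 20 uM heparin triggers fibrillization at 37 C over 6 hr; FP gives the signal.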
# FBPA coupling cs – counter-screen for Giardia aldolase inhibitors: coupling enzyme system; actives 0.67% (n = 290,000); coupling enzyme system counterscreen, AmpLite Red fluorescence; activity change, negative = inhibition, % at 58.2 µM, hits read low; AID 2472; in the data active = activity change below about -30%
#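 Coupling enzymes only (glyceraldehyde-3-phosphate) + compound, at 57.5 uM final, 10 min RT; add substrate/coupling/AmpLite Red mix, 20 min RT; fluorescence ex 525/em 598 nm. Actives flag coupling-system interference.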
# Tau fluor cs – counter-screen for tau fibril formation inhibitors; Potency, µM (doses to about 57.7 µM), for the others: at the highest dose activity change, negative = decrease; actives 0.93% (n = 280,000); tau K18 P301L Alexa594 fluorescence, heparin fibrillization; note: potency is the fitted concentration of half-maximal effect; nearly all actives have a fitted effect of over 55% in size
#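 Human tau K18 P301L (15 uM unlabeled, 0.24 uM Alexa 594-labeled) in 100 mM sodium acetate pH 7 with 20 uM heparin, 6 hr at 37 C. ThT 30 uM added, 1 hr ambient; Alexa 594 FP and total fluorescence read at 555/632 nm.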
# Numbers without * were called inactive; ? = inconclusive; / = not tested or not shown; [ ] = dose if it differs, or a comment. Unless noted, calls come from the whole dose curve; as a rule, active = well fitted curve in the direction sought with a large enough effect; inconclusive = small, poorly fitted or top-dose-only effect, or another doubt; inactive = no such curve, though single readings can be large; an effect the other way counts as inactive or inconclusive. Unless noted, % is set by controls: 0 for no effect and ±100 for the full control effect.
SMILES,Tau ThT inhib,Sfp inh,Tau FP inhib,FBPA coupling cs,Tau fluor cs
Cc1ccc2nc(CSc3nc(C)cc(C)c3C#N)[nH]c2c1,13µM*,-2%,?,-2,?
Cc1ccc(CSC2=Nc3ccccc3C3=NC(CCC(=O)NCc4cccs4)C(=O)N23)c(C)c1 (stereo not drawn),-17%,/,-4%,/,-10%
CCCCCOc1ccc(/C=c2\sc3nc(=O)c(-c4ccccc4)nn3c2=O)cc1OC,?,-7%,4%,1,-10%
C/C(=N\NC(=O)c1cc(-c2cccc([N+](=O)[O-])c2)n[nH]1)c1ccccc1O,2µM*,-5%,-5%,0,?
Cc1ccc(/C=C2\SC(N3CCN(C(c4ccccc4)c4ccccc4)CC3)=NC2=O)o1,5%,4µM*,3%,-23,7%
CCc1cccc(C)c1NC(=O)c1cnn(-c2ccc(OC)cc2)c1C1CCN(C(=O)OC(C)(C)C)CC1,?,/,-17%,/,-24%
COc1ccc2c(c1)c(C1=C(c3c[nH]c4ccccc34)C(=O)NC1=O)cn2CCCN(C)C,/,-29%,/,2,/
O=C(Nc1csc([N+](=O)[O-])c1)Nc1ccccc1Cl,/,2%,0%,-3,25µM*[quencher]
Cc1ccc(Nc2nc(-c3c(C)nc4ncccn34)cs2)cc1,14µM*,50µM*,-5%,0,?
CCOC(=O)CSc1nc2c(sc3ccc([N+](=O)[O-])cc32)c(=O)n1Cc1ccco1,-16%,3.5µM*,18%,4,-20%
CCCCC1=CC2=C(OC(C)=O)C(=O)C(C)(OC(=O)c3ccc(Cl)nc3)C(=O)C2=CO1 (stereo not drawn),22µM*,-18%,?,1,?
Cc1cc(=O)n(CC(C)C)c(O)c1C#N,?,-16%,-13%,-33*,-13%
N=C1N(/N=C/c2ccccc2)C(=Nc2ccccc2)C(=S)N1c1ccccc1,?,32µM*,?,2,-24%
Cc1ccc2[nH]c(=O)c(CN(CCc3ccccc3)C(c3nnnn3Cc3ccco3)C(C)C)cc2c1 (stereo not drawn),/,18µM*,0%[0.0958 µM],-5,7%[0.0958 µM]
CC(C)(C)OC(=O)NC(NC(=O)OCC1c2ccccc2-c2ccccc21)C(=O)O (stereo not drawn),/,-28%,/,-8,/
CN1CCN(c2ccnc(-c3ccoc3)n2)CC1,/,79µM*,/,-4,/
CC(C)c1ccc(Nc2cc(C(=O)NCCc3ccccc3)c3ccccc3n2)cc1,1%,/,1%,/,?
Cc1ccccc1CN1c2ccccc2-c2nc(SCC(=O)Nc3cc(F)ccc3F)ncc2S1(=O)=O,11%,/,?,/,-26%
CCCCN=C1NN=C(c2ccc3c(c2)OCCO3)CS1,?,40µM*,7%,-4,-14%
O[C@@H]1CO[C@H]2C1OC[C@@H]2O (stereo partly drawn),/,-3%,/,4,/
O=C(Cc1ccc(Cl)cc1)Nc1ncc([N+](=O)[O-])s1,?,-19%,11%,1,-14%
CCSc1ncc(/C=N/Nc2ccc(Cl)cc2)n1C,7.9µM*,28µM*,-15%,-22,6.3µM*[quencher]
Cc1ccc(CCNC(c2ccc(F)cc2)c2nnc(-c3ccccc3Cl)o2)cc1 (stereo not drawn),-15%,/,1%,/,-12%
Cc1cccc(/N=C/c2c(O)[nH]c3ccccc23)n1,?,-8%,15%,-7,-21%
COc1cccc2c1C(=O)c1c(O)c3c(c(O)c1C2=O)C[C@@](O)(C(=O)CO)C[C@@H]3OC1C[C@@H](N)[C@H](O)[C@H](C)O1 (stereo partly drawn),5µM*,?,25µM*,-23,9%
SMILES,Tau ThT inhib,Sfp inh,Tau FP inhib,FBPA coupling cs,Tau fluor cs
CC(=O)c1ccc(-n2c(CCC(=O)O)ccc2-c2ccccc2)cc1,/,22%,/,14,/
Cc1cc(N2CCCCC2)nc2ccc(NC(=O)c3ccc(Br)o3)cc12,8.9µM*,5%,?,-4,25µM*[quencher]
Cc1cc2c(cc(C(=O)NCc3cccnc3)n2Cc2ccc(Cl)cc2)o1,?,45µM*,3%,-1,-13%
CCOc1ccc(Nc2nc(Cc3nnc(SCC(=O)O)o3)cs2)cc1,?,45µM*,0%,-6,-20%
CSCC[C@H](NC(=O)[C@H](CC(C)C)NC(=O)[C@H](Cc1c[nH]c2ccccc12)NC(=O)[C@H](CCC(N)=O)NC(=O)[C@@H](NC(=O)[C@H](Cc1ccccc1)NC(=O)[C@H](CC(=O)O)NC(=O)[C@H](CCC(N)=O)NC(=O)[C@H](C)NC(=O)[C@H](CCCNC(=N)N)NC(=O)[C@H](CCCNC(=N)N)NC(=O)[C@H](CO)NC(=O)[C@H](CC(=O)O)NC(=O)[C@H](CC(C)C)NC(=O)[C@H](Cc1ccc(O)cc1)NC(=O)[C@H](CCCCN)NC(=O)[C@H](CO)NC(=O)[C@H](Cc1ccc(O)cc1)NC(=O)[C@H](CC(=O)O)NC(=O)[C@H](CO)NC(=O)[C@@H](NC(=O)[C@H](Cc1ccccc1)NC(=O)[C@@H](NC(=O)CNC(=O)[C@H](CCC(N)=O)NC(=O)[C@H](CO)NC(=O)[C@@H](N)Cc1cnc[nH]1)[C@@H](C)O)[C@@H](C)O)C(C)C)C(=O)N[C@@H](CC(N)=O)C(=O)N[C@H](C(=O)O)[C@@H](C)O,/,8%,/,3,/
Clc1cccc(CSc2ccc(-c3ccco3)nn2)c1,?,35µM*,3%,-1,-18%
Cc1cc(C)c2c(CC(=O)Nc3ccc(S(=O)(=O)N4CCCCC4)cc3)coc2c1,12%,/,?,/,?
N#Cc1ccc(C(=O)NCc2ccc3c(c2)CCN3C(=O)c2ccc(F)cc2)cc1,12%,/,-5%,/,-7%
Cc1csc2nc(COc3ccccc3NC(=O)c3ccco3)cc(=O)n12,-7%,/,-3%,/,-14%
COC(=O)c1cc2c(-c3ccccc3)cc3ccccn3c-2c1C(=O)OC,16µM*,-11%,10%,1,?
CCN(CC)S(=O)(=O)c1ccc2oc(C(=O)NCc3ccc(C)cc3)c(C)c2c1,-17%,25µM*,2%,-2,-22%
COc1ccc(C2Nc3ccccc3C(=O)N2Cc2ccco2)cc1COc1ccc(F)cc1 (stereo not drawn),-7%,40µM*,0%,2,-8%
O=C(NC1CCCCCC1)C(=S)NCc1ccccc1,-15%,56µM*,10%,-3,-12%
Cc1ccc(-n2c(Cc3cccn3C)nnc2SCC(N)=O)cc1,-8%,4%,-7%,4,-5%
C=Cc1ccc(CSc2nc(-c3ccccc3C)nc3c2Cc2c(CO)cnc(C)c2O3)cc1,-7%,/,-2%,/,0%
CCOC(=O)N1CCC(NC(=O)c2oc3c(c2C)-c2[nH]ncc2CC3)CC1,?,-11%,5%,-41*,-15%
CCO/C=C1/C(=O)N(C)C(=O)c2cc(OC)ccc21,-14%,5%,1%,-43*,-9%
CCCCNCC(=O)Nc1sc(C)c(C)c1C(=O)OCC,-8%,6%,9%,4,0%
Cc1cc(NC(=O)CCc2nc3cccnc3n2Cc2cccs2)ccc1Br,?,/,-14%,/,?
COc1cccc2c(C)cc3nnc(SCC(=O)Nc4ccc(C)cc4)n3c12,-4%,/,9%,/,-9%
COc1ccc(/C=N/OCC(=O)N=Nc2c(O)[nH]c3ccc(Br)cc23)cc1OC,18µM*,-14%,?,-3,?
COC(=O)c1c(C(=O)OC)c2cccc3cc(-c4ccccc4)c4ccc1c4n32,3.5µM*,-6%,-14%,-9,?
O=C(O)c1cccc(Cn2c(Cl)c(/C=N/Nc3ccccc3)sc2=O)c1,18µM*,8.9µM*,?,16,?
O=C(O)CCN1C(=O)/C(=C\c2cccc(OCC(=O)Nc3ccc(Cl)cc3)c2)SC1=S,13µM*,-4%,-4%,13,-16%
